Compound activity from PubChem BioAssay.
Only some compounds are listed: those with a hit (about 4.3% of all), similar ones and a draw of the others.
PfHsp40 rescue = compounds rescuing yeast from Plasmodium falciparum HSP40 toxicity | actives 0.68% (n = 340,000) | growth rescue, % at 12.5 µM | S. cerevisiae expressing PfHsp40, growth rescue, ATP luminescence; in the data active = growth rescue above about 28%, passing the limit was not always enough; inconclusive = no clear call, values can overlap the other calls;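 also: yeast W303a lacking pdr1 and pdr3 grown in galactose medium; growth measured after three days at 30 °C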
BoNT-A LC inh2 = BoNT A light chain protease inhibition; multiplex microsphere protease substrate cleavage, flow cytometry; inhibition, % at 10 µM; actives 0.17% (n = 360,000); AID 588499; also: plate controls were buffer without enzyme for full effect and enzyme alone for no effect
BoNT-F LC inh = inhibitors of Botulinum neurotoxin F light chain protease. actives 0.22% (n = 360,000). Multiplex microsphere protease cleavage assay, flow cytometry. inhibition, % at 10 µM; in the data active = inhibition above about 35%, passing the limit was not always enough; inconclusive = no clear call, values can overlap the other calls; also: plate controls were buffer without enzyme for full effect and enzyme alone for no effect
MazEF act = increases E. coli MazEF RNase cleavage of RNA. FAM/BHQ RNA-DNA oligo cleavage fluorescence, 5 h. activation, % at 20 µM. actives 0.32% (n = 350,000). AID 504720; in the data active = activation above about 50%
Bead autofluor = compound fluorescence in toxin protease inhibitor counterscreen; compound autofluorescence counterscreen, microsphere flow cytometry; active compounds read high; fluorescence intensity (concentration not given with the values); actives 3.1% (n = 360,000); in the data active = fluorescence intensity above about 16000; inconclusive = no clear call, values can overlap the other calls
Anthrax LF prot = blocks Bacillus anthracis lethal factor protease. P15917. multiplex microsphere protease cleavage assay, LF. inhibition, % at 10 µM. actives 0.12% (n = 360,000). AID 588501; also: plate controls were buffer without enzyme for full effect and enzyme alone for no effect
Target sequence (P15917 whole entry, looked up): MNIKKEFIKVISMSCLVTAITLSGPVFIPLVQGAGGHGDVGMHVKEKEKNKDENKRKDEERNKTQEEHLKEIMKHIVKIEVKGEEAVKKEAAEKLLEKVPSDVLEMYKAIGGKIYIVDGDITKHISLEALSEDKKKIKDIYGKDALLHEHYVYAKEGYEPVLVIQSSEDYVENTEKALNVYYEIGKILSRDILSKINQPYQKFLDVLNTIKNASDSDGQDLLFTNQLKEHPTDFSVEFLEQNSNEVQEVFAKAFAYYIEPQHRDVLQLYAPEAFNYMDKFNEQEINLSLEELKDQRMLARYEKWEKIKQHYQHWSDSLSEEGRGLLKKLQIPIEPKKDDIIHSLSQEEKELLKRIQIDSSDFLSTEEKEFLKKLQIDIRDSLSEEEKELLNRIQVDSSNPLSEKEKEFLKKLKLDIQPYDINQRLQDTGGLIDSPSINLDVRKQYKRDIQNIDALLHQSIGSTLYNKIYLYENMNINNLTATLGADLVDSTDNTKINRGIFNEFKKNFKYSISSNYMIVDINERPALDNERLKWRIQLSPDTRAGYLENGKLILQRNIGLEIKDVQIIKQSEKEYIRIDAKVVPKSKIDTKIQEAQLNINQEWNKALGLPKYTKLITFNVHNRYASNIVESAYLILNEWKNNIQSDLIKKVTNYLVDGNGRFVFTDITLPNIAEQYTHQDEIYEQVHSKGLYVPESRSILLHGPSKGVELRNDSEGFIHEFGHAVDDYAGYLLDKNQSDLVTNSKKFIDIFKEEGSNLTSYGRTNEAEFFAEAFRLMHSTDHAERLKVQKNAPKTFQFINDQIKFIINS
Active calls of the source: *; ? = inconclusive; · = not tested or not shown. Rule as the data show it, unless noted: active = inhibition above about 30%; inconclusive = no clear call, values can overlap the other calls; inactive = below that.

SMILES | PfHsp40 rescue | BoNT-A LC inh2 | BoNT-F LC inh | MazEF act | Bead autofluor | Anthrax LF prot
CCc1cc(C(=O)OC)c(NC(=O)CC2Nc3cc(C)c(C)cc3NC2=O)s1 (stereo unspecified) | -1 | 1 | 2 | 153* | 9492 | -2
COc1ccc(C(=O)NC(=S)NNC(=O)c2ccc(C)cc2)cc1 | 143* | 2 | ? | 11 | 3849 | 3
CCOC(=O)C1C(=O)NC(N2CCN(c3ccccc3)CC2)=NC1c1ccccc1 (stereo unspecified) | 1 | -2 | -2 | 0 | 23474* | 1
c1ccc2c(COn3nnc4ccccc43)cccc2c1 | 4 | 2 | 0 | -10 | 21859* | 1
C/C(=N\NC(=O)c1nnn(-c2nonc2N)c1CSc1ccccc1)c1ccc2c(c1)OCO2 | 0 | -3 | -6 | -74 | 6608 | -3
Cc1ccc(S(=O)(=O)NCCC(=O)N2CCCCCCC2)cc1 | 0 | 2 | 1 | -16 | 5203 | -1
O=C(O)c1cccc2c1Cc1cc([N+](=O)[O-])ccc1-2 | 118* | 0 | -7 | -23 | 3359 | 1
Cc1ccccc1C(=O)Nc1ccc(S(=O)(=O)Nc2onc(C)c2C)cc1 | 0 | -1 | -3 | 3 | 3722 | -6
CC1Cc2ccccc2N1C(=O)CN1CCCCC1 (stereo unspecified) | 0 | 1 | -17 | 2 | 3845 | -7
O=C(O)Cn1nc(-c2ccc(F)cc2)oc1=O | 1 | 0 | 16 | 5 | 3262 | 4
Cc1cc(-n2c(SCC(=O)NCc3cccs3)nc3n[nH]c(C)c3c2=N)ccc1Cl | 1 | 0 | -1 | 32 | 23384* | -1
Cc1ccccc1C(=O)NC1CC2CCCC(C1)N2CC(C)C (stereo unspecified) | · | 0 | 5 | 9 | 3684 | -6
COc1ccc(S(=O)(=O)N2CCN(C(=O)c3cccnc3)CC2)cc1OC | -2 | 1 | -2 | 6 | 3565 | 10
NC(=O)c1cccn1Cc1ccccc1Cl | -1 | 0 | 2 | 1 | 22851* | 3
Cc1cccc(OCCSc2nc(N)cc(N)n2)c1 | 1 | 0 | -3 | 11 | 5283 | -3
O=C(CSc1ccc(-c2ccccn2)nn1)N1CCCc2ccccc21 | 473* | -1 | -4 | 0 | 3201 | 2
COc1ccc(-n2c(CCc3ccccc3)nnc2SCC(=O)c2ccccc2)cc1 | 5 | 0 | 10 | 2 | 2037 | -2
COc1ccc(-c2nnc(-c3ccc(OCC(C)C)cc3)o2)cc1 | ? | 2 | -7 | -7 | 4205 | 5
CCOC(=O)C1CCC(CNCc2ccccc2C)CC1 (stereo unspecified) | -1 | -1 | -10 | 1 | 4955 | -6
CCN(CC)c1ccc(C=N/C(C#N)=C(\N)C#N)cc1 | 1 | 4 | -8 | -124 | 17577* | -4
Cc1nn(-c2ccccc2C(=O)O)c(=O)c2ccccc12 | 0 | 0 | -2 | -1 | 22783* | -3
O=C(Cc1ccccc1)Nc1ccc(C(=O)O)cc1 | -3 | ? | -3 | 0 | 23610* | 3
Cc1ccc(NC(=O)/C=C/c2cccc(C(F)(F)F)c2)cc1 | 0 | 0 | -7 | 2 | 9340 | -6
O=C(c1ccc([N+](=O)[O-])o1)N1CCc2ccccc2C1 | 53* | -2 | 4 | 3 | 4521 | -6
O=C(O)c1cc2cc(Cl)ccc2oc1=O | 0 | 1 | 3 | 1 | 22395* | -2
SMILES | PfHsp40 rescue | BoNT-A LC inh2 | BoNT-F LC inh | MazEF act | Bead autofluor | Anthrax LF prot
O=C(O)CN1C(=O)C2(OCCCO2)c2ccccc21 | -2 | 0 | -2 | 2 | 23379* | 1
CCc1nc(NCc2ccc3c(c2)OCO3)c2oc3ccccc3c2n1 | 6 | ? | -6 | 11 | 23489* | -2
Cc1cc(C)c2c(=O)[nH]c(SCC(=O)N3CCOCC3)nc2n1 | 1 | 0 | -3 | -2 | 4082 | -1
COc1cccc(C(CC(=O)Nc2cccc3ccccc23)NC(=O)c2ccccc2)c1 (stereo unspecified) | 4 | 5 | 10 | -3 | 19845* | -7
COc1cc2cccc(OC)c(=O)c2c(O)c1OC | -1 | 0 | -3 | 0 | 2439 | 0
C(=N\n1cnnc1)/c1ccc2ncccc2c1 | 0 | ? | 8 | 7 | 20485* | -4
COc1ccc(CN(C(=O)CN2C(=O)COc3ccccc32)C2CCCC2)c(OC)c1 | 0 | 2 | 3 | -5 | 21877* | 2
Cc1ccc(C(=O)Nc2ccc(Cl)cc2C(=O)c2ccccc2)cc1 | 1 | 1 | -4 | 3 | 23597* | -1
Cc1cc(/C=C2/C(=O)NC(=O)N(c3ccc(Br)cc3)C2=O)c(C)n1C | 5 | · | · | 20 | · | ·
COc1cccc(CN2CCN(c3cccc(C(F)(F)F)c3)CC2)c1OC | 2 | -1 | -5 | -8 | 16287* | -5
CC(=O)Nc1ccc(NC(=O)CNS(=O)(=O)c2ccc(C)cc2)cc1 | -1 | 0 | -4 | -6 | 8266 | 2
Cc1ccc(C(=O)OCc2cc3ccccc3[nH]c2=O)cc1 | 0 | 0 | -2 | 7 | 7991 | -1
CCOc1cc(S(=O)(=O)N2CCCC2)ccc1Cl | 0 | -3 | -25 | -4 | 7807 | -7
CCC(NC(=O)c1ccncc1)c1ccccc1 (stereo unspecified) | -2 | -4 | ? | -3 | 4880 | 6
COc1cc2ccccc2cc1C(=O)N1CC(C)CC(C)C1 (stereo unspecified) | -2 | 1 | 0 | -13 | ? | 0
Cc1cc(Cl)ccc1OCCCC(=O)NNC(=O)c1ccccc1O | 0 | · | · | 6 | · | ·
COc1ccc(OC)c(NC(=O)c2cc3ccccc3o2)c1 | 1 | 0 | -32 | 13 | 3336 | -4
Cc1ccc(C(=O)NCCNc2ccc(Cl)cc2[N+](=O)[O-])o1 | 0 | ? | -4 | 1 | 22948* | -3
O=C(c1[nH]c(C(F)(F)F)nc1-c1ccccc1)N1CCN(c2c(Cl)cncc2Cl)CC1 | · | 1 | -3 | · | 4343 | 5
Cc1ccc(C2CC(=O)Nc3cc4c(cc32)OCO4)o1 (stereo unspecified) | 0 | 1 | 2 | -6 | 23026* | -3
Cc1nc(Cl)c(C#N)cc1-c1ccccc1 | -1 | 0 | -2 | 10 | 19692* | 2
O=C(Cc1ccc(Cl)cc1)Nc1ccccc1C(=O)N1CCCC1 | -1 | 0 | -4 | -3 | 4437 | 1
O=S(=O)(c1cccc(-c2nnc(-c3ccc(Br)cc3)o2)c1)N1CCCCCC1 | -1 | 3 | 6 | 5 | 20866* | -2
CC(=O)NCCNc1nc2cc(-c3ccc(C)cc3)sc2c(=O)n1C | · | 0 | 4 | · | 3593 | -3
